Screening results as filed in PubChem.
Tau fil binding – tau filament binding; Potency, µM (top dose mostly 57.1 µM), without a hit: at the highest dose activity change, negative = inhibition; 71,000 compounds, 2% hits; recombinant tau filaments, thioflavin S fluorescence, 15 h; filaments grown with octadecylsulfate alongside compound; AID 596;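 further: on the % scale 0 is the no-effect control and ±100 the full control effect; actives lower thioflavin S fluorescence by blocking filaments or displacing dye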
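His-tagged recombinant human tau (exons 2, 3 and 10 included), 1 uM, was induced to fibrillize by 30 uM sodium octadecylsulfate with compound present. After 15 h at 37 C, thioflavine S fluorescence (ex 450, em 510 nm) was read.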
ALOX15 inhib – blocks human 15-lipoxygenase activity; P16050; purified 15hLO-1, xylenol orange hydroperoxide absorbance; Potency, µM (series often up to 57.1 µM), for inactives: at the top dose activity change, negative = inhibition, actives largely listed as inhibitors; 74,000 compounds, 1.4% hits; further: on the % scale 0 is the no-effect control and ±100 the full control effect; nearly all actives have a fitted effect of over 55% in size
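Purified human 15hLO-1 (40 nM final) in 25 mM Hepes pH 7.5, 0.01% Triton X-100 was preincubated with compound 15 min at room temperature, then reacted 6 min with 50 uM arachidonic acid; hydroperoxide detected by Fe-XO, 573/405 nm absorbance ratio.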
Casp1 inh – caspase-1 (human) inhibition, allosteric or competitive | AID 900 | Caspase-1 enzyme, Ac-WEHD-AFC fluorogenic rate | Potency, µM (top dose mostly 57.5 µM), inactives show at the highest dose activity change, negative = inhibition, actives largely listed as inhibitors | 75,000 compounds, 0.03% hits | P29466;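 further: plate controls were vehicle for no effect and no substrate for full effect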
Target sequence (P29466 120-297 limits assumed): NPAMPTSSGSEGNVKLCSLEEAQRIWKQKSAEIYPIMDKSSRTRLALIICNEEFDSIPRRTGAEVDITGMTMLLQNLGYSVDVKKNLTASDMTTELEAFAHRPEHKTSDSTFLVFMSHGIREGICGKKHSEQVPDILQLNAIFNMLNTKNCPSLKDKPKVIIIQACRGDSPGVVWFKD
Target sequence (P29466 317-404 limits assumed): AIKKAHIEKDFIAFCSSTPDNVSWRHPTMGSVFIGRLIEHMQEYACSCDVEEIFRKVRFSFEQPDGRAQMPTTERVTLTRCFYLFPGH
ERK AVP inh – vasopressin-driven ERK pathway inhibition; HEK293-V1b, vasopressin-stimulated pERK AlphaScreen; Potency, µM (highest dose often 57.5 µM), without a hit: at the highest dose activity, negative = inhibition, actives largely listed as inhibitors; 72,000 compounds, 0.99% hits; AID 995; further: on the % scale 0 is the no-effect control and ±100 the full control effect; nearly all actives have a fitted effect of over 55% in size
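Phosphorylated ERK1/2 detected via AlphaScreen bead proximity in lysates of V1b-expressing HEK293 cells given 25 nM vasopressin for 5 min after 30 min compound exposure (37 °C). AC50 from Hill equation; basal DMSO 0%, vasopressin 100%.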
Casp7 inh – allosteric or competitive inhibitors of human caspase-7. AID 889. recombinant caspase-7, Ac-DEVD-AFC fluorescence rate. Potency, µM (doses to about 57.5 µM), for inactives: at the highest dose activity change, negative = inhibition, most hits filed as inhibitors. P55210. 75,000 compounds, 0.02% hits; active means well fitted inhibition curve with a large enough effect in the main read-out, with a control signal flat, not every such curve was filed as active; inconclusive means small, poorly fitted or top-dose-only effect, or a change in a side signal; further: % of control where 0% means no effect
Target sequence (P55210 24-198 limits assumed): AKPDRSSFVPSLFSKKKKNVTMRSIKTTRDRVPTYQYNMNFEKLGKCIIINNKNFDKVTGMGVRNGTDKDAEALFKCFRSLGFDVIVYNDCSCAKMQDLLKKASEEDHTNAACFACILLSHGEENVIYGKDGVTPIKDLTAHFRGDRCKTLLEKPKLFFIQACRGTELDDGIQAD
Target sequence (P55210 207-303 limits assumed): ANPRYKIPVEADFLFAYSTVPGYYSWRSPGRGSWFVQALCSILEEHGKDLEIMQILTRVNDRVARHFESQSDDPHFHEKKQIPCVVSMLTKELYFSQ
Numbers without * were called inactive; i = inactive; ? = inconclusive; / = no result shown; [ ] = remark or other dose. A selection: hits, their analogues and other compounds. The true share with any hit is near 3.9%. Unless noted, the call rests on the fitted dose curve; in most records, active means well fitted curve in the direction sought with a large enough effect; inconclusive means small, poorly fitted or top-dose-only effect, or another doubt; inactive means no such curve, though single readings can be large; an effect the other way counts as inactive or inconclusive. Potency means the concentration at half of the fitted maximal effect.

SMILES	Tau fil binding	ALOX15 inhib	Casp1 inh	ERK AVP inh	Casp7 inh
CCOc1cc(N2CCOCC2)c(OCC)cc1NC(=O)CCC1CCCC1	-11.0%	-2.6%	0.9%	-22.9%	-1.7%
CCN(CC)c1ccc(NC(=O)c2cccc(C)c2OC)c(C)c1	25.1µM*	?	-2.9%	25.1µM*	-3.5%
Cc1cc(NCc2ccccc2)nc(-c2ccccc2O)n1	/	?	?	/	-24.8%
CCCOC(=O)c1ccc(Oc2c(-c3ccc(O)cc3O)n[nH]c2C)cc1	20µM*	?	-4.3%	-11.9%	-12.5%
O=C(CSc1nc2ccccc2c(=O)[nH]1)N1CCOCC1	-6.9%	3.4%	-1.6%	0.2%	-0.4%
O=C(NC1CCN(Cc2ccccc2)CC1)c1ccc(-n2c(=O)c(=O)[nH]c3ccccc32)cc1	/	-6.9%	?	/	-0.4%
Cc1ccc(-c2c3c([nH]c(=S)c2C#N)CCCC3)o1	?	10µM*	-2.2%	-12.8%	-14.6%
Cc1cc(Nc2ccccc2)nc(-c2ccccc2O)n1	32.4%	-20.1%	-6.5%	31.6µM*	-10.5%
C[C@@]12C[C@H](O)[C@@H]3[C@H](CCC4=CC(=O)CC[C@]43C)[C@H]1CC[C@@H]2c1csc(N)n1	10.1%[11.4 µM]	6.0%[11.4 µM]	0.9%[11.5 µM]	0.4%[11.5 µM]	-2.8%[11.5 µM]
Cc1ccc(-n2nc(C)c3c2OC(N)=C(C#N)C3c2ccoc2)cc1 (configuration not stated)	31.6µM*	-16.6%	-7.5%	-10.4%	-6.0%
COc1ccc(OC)c(NC2c3ccccc3C(=O)N2Cc2ccc3c(c2)OCO3)c1 (configuration not stated)	20µM*	-12.7%	-1.8%	-5.5%	-3.2%
CCOc1ccccc1OCC(=O)Nc1ccc(N2CCCCC2)cc1	25.1µM*	-4.9%	1.9%	?	0.9%
CN1CCN(c2ccc3nc(-c4ccc5nc(-c6ccc(O)cc6)[nH]c5c4)[nH]c3c2)CC1	52.7%[11.4 µM]	27.5%[11.4 µM]	-0.1%[11.5 µM]	1.1%[11.5 µM]	-7.4%[11.5 µM]
CCOc1cc(N2CCOCC2)c(OCC)cc1NC(=O)CCS(=O)(=O)c1ccc(Cl)cc1	25.1µM*	-2.3%	-4.0%	-7.7%	-0.5%
CC(C)(C)CC(C)(C)c1cc(O)c(O)c(CN2CCCCC2)c1	?	0.398µM*	1.0%[11.5 µM]	-18.1%[11.5 µM]	-0.6%[11.5 µM]
O=C(Cc1cccs1)Nc1cccc(C(=O)Nc2ccco2)c1	3.4%	1.4%	2.2%	-27.6%	3.2%
COc1cccc(Cn2c(=O)c(-c3ccccc3)nc3cnc(N(C)C)nc32)c1	2.3%	-3.2%	/	282.8%	?
FC(F)C(F)(F)C(F)(F)C(F)(F)c1cc(-c2ccccc2)n[nH]1	10µM*	?	-2.8%	2.51µM*	-3.9%
O=C(O)C(NS(=O)(=O)c1cccc2cccnc12)c1ccccc1 (configuration not stated)	-7.7%	-8.7%	-1.7%	/	3.0%
COc1ccc(OC)c(NS(=O)(=O)Cc2ccccc2)c1	15.8µM*	-18.9%	-0.7%	?	-2.3%
CC(C)C1=CC2=CC[C@@H]3[C@@](C)(C(=O)O)CCC[C@]3(C)C2CC1 (some centres not stated)	/	7.94µM*	0.2%	-6.3%	-0.2%
Nc1cc(C(=O)O)c(O)c(S(=O)(=O)O)c1	9.5%	-25.9%	/	14.1%	?
Cc1ccnc(Nc2nc(-c3c(C)nc4sccn34)cs2)c1	-26.4%	-19.5%	-4.3%	25.1µM*	-2.2%
CC1CC2C(C(O)C[C@]3(C)C2CC[C@]3(O)C(=O)CO)[C@]2(C)C=CC(=O)C=C12 (some centres not stated)	/	-7.9%	0.7%	5.4%	1.6%
CCOC(=O)c1sc(NC(=O)CSc2nnc(Cc3ccccc3)o2)c(C#N)c1C	20µM*	?	-2.6%	-5.3%	-10.6%
SMILES	Tau fil binding	ALOX15 inhib	Casp1 inh	ERK AVP inh	Casp7 inh
N#CCc1ccccc1[N+](=O)[O-]	-1.6%	-7.4%	-1.1%	15.4%	1.2%
CCOC(=O)CCc1nc2ccccc2[nH]1	4.1%	-9.5%	-0.7%	-0.3%	-0.8%
O=C(O)CC[C@@H](NC(=O)c1ccccc1C(=O)O)C(=O)O	0.0%	4.2%	-1.8%	42.2%	0.9%
CCCCN1CCC(CCC(=O)c2cc(Cl)c(N)cc2OC)CC1	179.4%	-15.8%[25.6 µM]	0.0%	-6.2%	-0.8%
O=C1c2cccc(O)c2C(=O)c2c(O[C@@H]3O[C@H](CO)[C@@H](O)[C@H](O)[C@@H]3O)cccc21	-7.4%[11.4 µM]	-3.5%[11.4 µM]	0.8%[11.5 µM]	3.2%[11.5 µM]	-2.7%[11.5 µM]
COc1cc2nc(N3CC=[N+](C(=O)c4ccco4)CC3)nc(N)c2cc1OC	7.1%	8.9%	1.3%	-15.2%	-1.2%
COc1ccccc1CNc1ncnc2ccc(-c3ccc(N(C)C)cc3)cc12	2µM*	-18.4%	-15.0%	?	-22.7%
Cc1c(N2C(=O)c3ccc4c5c(ccc(c35)C2=O)CC4)c(=O)n(-c2ccccc2)n1C	15.8µM*	25.1µM*	-6.3%	-24.4%	-26.9%
Nc1nc(Nc2ccccc2)nc2c1ncn2[C@@H]1O[C@@H](CO)[C@H](O)[C@H]1O	11.2%	-5.4%[25.6 µM]	-0.1%	-12.4%	-0.1%
C=CCn1c(N)c(C(=O)NCCC2=CCCCC2)sc1=S	-6.1%	25.1µM*	-6.9%	1.9%	-4.5%
O=C(CSc1nc2ccccc2[nH]1)N1CCN(c2ccc(F)cc2)CC1	-17.6%	-2.1%	-0.4%	25.1µM*	0.8%
CCOC(=O)c1sc(NC(=O)CSc2ccccn2)c(C#N)c1C	-8.6%	-5.1%	-0.2%	-19.6%	0.3%
O=c1c(-c2cccs2)nc2cnc(N3CCNCC3)nc2n1C1CC1	i	0.9%	/	29.3%	?
CCOc1ccccc1NC(=O)CC1Nc2cc(C)c(C)cc2NC1=O (configuration not stated)	3.98µM*	?	-5.0%	-5.5%	-8.5%
CCOC(=O)c1ccc(NC(=O)c2cc3ccccc3o2)cc1	51.4%	-8.7%	-1.4%	31.6µM*	-1.3%
N[C@@H](Cn1ccc(=O)n(Cc2ccccc2C(=O)O)c1=O)C(=O)O	?	?	-3.1%	3.2%	0.3%
COc1ccccc1CNc1ncnc2ccc(-c3ccccc3OC)cc12	396.7%	-13.1%	-13.7%	20µM*	-11.6%
COC(=O)C/C=C\[C@@H](C)[C@@H](CO)NS(=O)(=O)c1ccc(C)cc1	/	7.7%[11.4 µM]	2.1%[11.5 µM]	9.6%[11.5 µM]	-0.2%[11.5 µM]
CN(C)c1ccc(NC(=O)CCCc2ccccc2)cc1	20µM*	10µM*	0.0%	20µM*	-1.1%
O=C1CCCC2=C1C(c1ccc(Br)cc1)c1c([nH]c(=S)[nH]c1=O)N2 (configuration not stated)	7.6%	25.1µM*	-4.5%	-9.8%	-1.6%
COc1ccc(OC)c(Nc2cc(-c3ccccc3)nc(N)n2)c1	15.8µM*	?	-1.2%	10µM*	1.8%
CC1CCN(C(=O)CSc2nc3ccccc3[nH]2)CC1	-18.4%	-27.9%	0.6%	?	-0.9%
Cc1cnc(CNc2ncncc2-c2ccc(N(C)C)cc2)cn1	?	?	-2.2%	-29.2%	-3.4%
Cc1onc(-c2ccccc2)c1C(=O)OCC(=O)Nc1ccc2c(c1)OCO2	2.6%	-3.4%	-1.2%	12.2%	-3.0%
